Test [1] in a line: A CellTox Green Cytotoxicity Assay to monitor cytotoxicity in HEK293 cells - 32 hour (AID 1224881). Further: nearly all actives have a fitted effect of over 40% in size. The method, boiled down: (§1)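 Dead-cell fluorescence measured kinetically: asymmetric cyanine dye, HEK293, 600 cells/well, 5 h settle, 23 nL cpd/DMSO, 37 C, reads 0–40 h every 8 h.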
Test [2] in a line: A CellTox Green Cytotoxicity Assay to monitor cytotoxicity in HepG2 cells - 0 hour (AID 1224882). Further: nearly all actives have a fitted effect of over 35% in size. The method, boiled down:
(§2)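 First, HepG2 cells (600/well) mixed with reagent were plated; second, after 5 h at 37 C they received compounds via pintool; third, fluorescence was measured at 0 h through 40 h at 8 h intervals.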

Test [3] in a line: A CellTox Green Cytotoxicity Assay to monitor cytotoxicity in HepG2 cells - 32 hour (AID 1224883). Further: nearly all actives have a fitted effect of over 50% in size. The gist of the method:
as §2

Test [4] can be described thus: qHTS RealTime-Glo MT Cell Viability Assay in HepG2 cells - 16 hour (AID 1224885). Further: nearly all actives have a fitted effect of over 50% in size. The gist of the method:
(§3)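 Viability was tracked continuously by NanoLuc luminescence from prosubstrate reduced by living HepG2 cells, at successive time points over 40 h of compound exposure. Cells with reagent were preincubated 5 h at 37 °C before compound addition.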
A general note: Quantitative high-throughput screening tests each substance at several concentrations.

Test [5] is described as follows: qHTS RealTime-Glo MT Cell Viability Assay in HEK293 cells - 24 hour (AID 1224886). Further: top concentration of the series differs between compounds; nearly all actives have a fitted effect of over 50% in size. The gist of the method: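 Viability tracked continuously by luminescence as live cells reduce a prosubstrate for NanoLuc; HEK293 cells preincubated 5 h, compound-treated at 37 C, and read at 0, 8, 16, 24, 32 and 40 h.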
The nature of test [6]: qHTS RealTime-Glo MT Cell Viability Assay in HEK293 cells - 8 hour (AID 1224887). Further: top concentration of the series differs between compounds; nearly all actives have a fitted effect of over 50% in size. The method, boiled down:
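600 HEK293 cells per well, dispensed already mixed with RealTime-Glo MT reagents. Compound dosing came 5 h later. The same wells were read for luminescence at 0, 8, 16, 24, 32 and 40 h of exposure at 37 C.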

A short description of test [7]: A CellTox Green Cytotoxicity Assay to monitor cytotoxicity in HEK293 cells - 16 hour (AID 1224888). Further: nearly all actives have a fitted effect of over 35% in size. The method, boiled down:
as §1

The nature of test [8]: qHTS RealTime-Glo MT Cell Viability Assay in HepG2 cells - 0 hour (AID 1224889). Further: nearly all actives have a fitted effect of over 50% in size. Further: potency means the concentration at half of the fitted maximal effect. The method, boiled down: as §3
The nature of test [9]: A CellTox Green Cytotoxicity Assay to monitor cytotoxicity in HepG2 cells - 8 hour (AID 1224890). Further: nearly all actives have a fitted effect of over 45% in size. The gist of the method: as §2
The nature of test [10]: qHTS assay to identify small molecule antagonists of the estrogen receptor alpha (ER-alpha) signaling pathway using the BG1 cell line in the presence of 0.1 nM 17-beta-estradiol - cell viability counter screen (AID 1259241). Further: nearly all actives have a fitted effect of over 40% in size. The method, boiled down:
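VM7Luc4E2, 4,000 cells/well, phenol red-free medium + 10% charcoal-stripped FBS; 24 hr plating; cpd + 0.1 nM E2 final, 22 hr 37C/5% CO2; CellTiter-Fluor 30 min, fluorescence.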

Test [11] is described as follows: qHTS assay to identify small molecule antagonists of the androgen receptor (AR) signaling pathway using the MDA cell line in the presence of 0.5 nM R1881 - cell viability counter screen (AID 1259242). Further: nearly all actives have a fitted effect of over 45% in size. The gist of the method: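 qHTS format. MDA-kb2 (MMTV-luc, AR/GR responsive) + cpd + 0.5 nM R1881 final, 16 hr 37C/0% CO2 → CellTiter-Fluor 30 min → fluorescence intensity.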

Test [12] is described as follows: qHTS assay to identify small molecule HDAC inhibitors (AID 1259364).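 Further: wild-type HCT-116 cells with endogenous class I/II HDAC activity; top concentration of the series differs between compounds; nearly all actives have a fitted effect of over 45% in size.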 The method, boiled down:
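Quantitative high-throughput format: overnight-seeded HCT-116 cells got compounds for 2 hr at 37C; HDAC-Glo I/II reagent added, 30 min RT, luminescence measured.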

Test [13] in a line: qHTS assay to identify small molecule HDAC inhibitors - cell viability counter screen (AID 1259365). The method, boiled down:
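Luminescence from CellTiter-Glo, developed 30min at room temperature, reports viability of wild-type HCT-116 cells treated 2hr with compounds at 37 C and 5% CO2 after overnight plating.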

Test [14] can be described thus: qHTS assay to identify small molecule agonists of the sonic hedgehog signaling (Shh) pathway - cell viability counter screen (AID 1259366). Further: nearly all actives have a fitted effect of over 50% in size. The method, boiled down: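 Cytotoxicity counter screen run in the same wells as the Shh reporter assay. NIH/3T3 cells carrying a Gli1 response element–driven luciferase were treated with DMSO-dissolved compounds for 24hr, and live-cell protease activity was measured with CellTiter-Fluor.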

A short description of test [15]: qHTS assay to identify small molecule agonists of the sonic hedgehog signaling (Shh) pathway (AID 1259368; calls by dose curve;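 further: NIH/3T3-derived 3T3Gli1-Luc cells carrying a stable Gli1-driven firefly luciferase reporter; series mostly up to about 92 µM; nearly all actives have a fitted effect of over 15% in size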). The gist of the method: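 Quantitative high-throughput format using a Gli1-driven firefly luciferase reporter line derived from NIH/3T3 cells. After a 24 hr compound treatment at 37 C and 5% CO2, luminescence reported Gli1 response element activity.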
The nature of test [16]: A CellTox Green Cytotoxicity Assay to monitor cytotoxicity in HEK293 cells - 8 hour (AID 1224884). Further: nearly all actives have a fitted effect of over 35% in size. The gist of the method: as §1
In test [17] the target is Estrogen receptor (Homo sapiens) (UniProt P03372). The test can be described thus: qHTS assay to identify small molecule antagonists of the estrogen receptor alpha (ER-alpha) signaling pathway using the BG1 cell line in the presence of 0.1 nM 17-beta-estradiol (AID 1259244). Further: nearly all actives have a fitted effect of over 50% in size. The method, boiled down: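 Reporter is a stably transfected luciferase under four estrogen responsive elements in VM7Luc4E2 cells expressing native full-length ER-alpha; inhibition of 0.1 nM (final) 17beta-estradiol-driven signal over 22 h is read by luminescence.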
Estrogen receptor (Homo sapiens), sequence (P03372 whole entry, looked up): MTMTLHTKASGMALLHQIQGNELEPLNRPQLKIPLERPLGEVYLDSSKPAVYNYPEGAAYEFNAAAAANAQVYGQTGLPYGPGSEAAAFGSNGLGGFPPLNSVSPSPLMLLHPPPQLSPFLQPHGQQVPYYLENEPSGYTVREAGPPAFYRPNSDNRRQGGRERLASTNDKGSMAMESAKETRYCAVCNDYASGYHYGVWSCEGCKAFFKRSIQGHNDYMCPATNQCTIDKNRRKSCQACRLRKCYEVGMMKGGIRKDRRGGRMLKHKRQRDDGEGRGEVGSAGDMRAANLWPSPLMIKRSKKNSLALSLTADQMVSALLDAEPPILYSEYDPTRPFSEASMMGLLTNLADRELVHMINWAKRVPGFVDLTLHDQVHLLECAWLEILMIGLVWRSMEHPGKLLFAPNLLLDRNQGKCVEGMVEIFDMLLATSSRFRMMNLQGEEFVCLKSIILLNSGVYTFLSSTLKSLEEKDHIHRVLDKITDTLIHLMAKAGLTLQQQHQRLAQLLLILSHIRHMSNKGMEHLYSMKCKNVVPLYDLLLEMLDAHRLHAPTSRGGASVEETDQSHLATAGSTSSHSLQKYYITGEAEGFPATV

The nature of test [18]: qHTS assay to identify small molecule antagonists of the sonic hedgehog signaling (Shh) pathway - cell viability counter screen (AID 1259367). Further: nearly all actives have a fitted effect of over 55% in size. The gist of the method: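 Fluorescence read-out (CellTiter-Fluor, 1 hr at 37C) taken after 23 hr compound treatment of 3T3 Gli1-Luc cells stimulated with conditioned medium. Cells were seeded at 2,000 per well and pre-incubated 4 hr.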

Test [19] is described as follows: qHTS assay to identify small molecule phospholipidosis (PLD) inducers (AID 1259344; active means well fitted curve in the direction sought with a large enough effect; an effect the other way counts as inactive or inconclusive). The method, boiled down: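 Read-out is LipidTOX Red fluorescence (ex 595/em 615) imaged in HepG2 cells after 24 h compound exposure at 37 C, with Hoechst nuclear counterstain (ex 352/em 461) allowing per-cell normalisation.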
Test [20] deals with Androgen receptor (Homo sapiens) (UniProt P10275). The test can be described thus: qHTS assay to identify small molecule antagonists of the androgen receptor (AR) signaling pathway using the MDA cell line in the presence of 0.5 nM R1881 (AID 1259243). Further: nearly all actives have a fitted effect of over 50% in size. The gist of the method:
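Antagonist mode quantitative HTS in MDA-kb2 MMTV-luciferase cells, agonist R1881 at 0.5 nM final, 16 hr exposure at 37C and 0% CO2, luminescent detection.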

A number with no mark means an inactive call. Records with an inconclusive call do not appear. Calls of active or inactive are those of the source. Unless noted, the call rests on the fitted dose curve; in most records, active means well fitted curve in the direction sought with a large enough effect in the repeat runs; inconclusive means weak or mixed curves; inactive means no such curve, though single readings can be large; an effect the other way counts as inactive or inconclusive.
On the % scale 0 is the no-effect control and ±100 the full control effect.

Androgen receptor (Homo sapiens), sequence (P10275 whole entry, looked up): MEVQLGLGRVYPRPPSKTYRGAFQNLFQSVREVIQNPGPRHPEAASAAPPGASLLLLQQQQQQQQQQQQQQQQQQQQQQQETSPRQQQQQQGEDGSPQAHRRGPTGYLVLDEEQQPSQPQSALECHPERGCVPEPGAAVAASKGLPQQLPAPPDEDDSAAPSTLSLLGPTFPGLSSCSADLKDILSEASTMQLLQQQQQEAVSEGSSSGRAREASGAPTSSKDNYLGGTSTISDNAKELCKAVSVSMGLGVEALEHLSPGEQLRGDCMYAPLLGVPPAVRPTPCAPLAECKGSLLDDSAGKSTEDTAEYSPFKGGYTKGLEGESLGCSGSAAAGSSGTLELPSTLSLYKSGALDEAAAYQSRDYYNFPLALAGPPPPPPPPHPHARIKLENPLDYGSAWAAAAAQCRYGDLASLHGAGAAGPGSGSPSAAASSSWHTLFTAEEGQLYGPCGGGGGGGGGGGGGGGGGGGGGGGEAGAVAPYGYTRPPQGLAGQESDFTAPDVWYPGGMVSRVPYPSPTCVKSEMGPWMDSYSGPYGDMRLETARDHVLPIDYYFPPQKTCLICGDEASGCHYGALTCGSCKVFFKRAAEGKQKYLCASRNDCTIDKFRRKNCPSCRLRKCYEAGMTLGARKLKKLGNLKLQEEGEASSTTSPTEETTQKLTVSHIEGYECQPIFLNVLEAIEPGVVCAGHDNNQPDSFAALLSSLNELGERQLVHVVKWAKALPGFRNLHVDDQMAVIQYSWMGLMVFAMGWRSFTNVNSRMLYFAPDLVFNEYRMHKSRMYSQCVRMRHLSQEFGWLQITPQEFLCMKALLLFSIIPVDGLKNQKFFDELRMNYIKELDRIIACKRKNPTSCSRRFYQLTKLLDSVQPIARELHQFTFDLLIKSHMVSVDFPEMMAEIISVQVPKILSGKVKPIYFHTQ

As to `CCCCCCCCCCCCCCCCCBr`, the cytotoxicity increase in test [1] is -9.33% [at 15.8 µM]; in test [3] it was -10.1% [at 15.8 µM]; in test [9], -11.1% [at 15.8 µM]. In [2], the cytotoxicity was -6.85% [at 15.8 µM]. For the same compound, the activity change, negative = cytotoxic in test [4] was -3.91% [at 15.8 µM]. The activity change, negative = cytotoxicity in test [5] was -0.166% [at 15.8 µM]; in test [6], 2.84% [at 15.8 µM]; in [8], -6.2% [at 15.8 µM]; in test [10], 5.52% [at 19 µM]; in test [13] it was 0.135% [at 19 µM]. Further, the activity change in test [7] is -5.91% [at 15.8 µM, active compounds read high]; in [15], -0.456% [at 18.9 µM]. Also, the viability change, negative = cytotoxic is -0.565% [at 19 µM] in test [11] and -1.63% [at 19 µM] in test [14]. The activity change, negative = inhibition in test [12] was 6.57% [at 19 µM].

On to `Cc1ncsc1CCO`, for which the Potency entry in test [1], in [2], in test [16], in test [4], in test [5] and in [6] was “inactive” each time. For the same compound, the Potency entry in [7], in test [8], in test [9], in test [10], in [11] and in [17] was “inactive” throughout. For the same compound, the Potency entry in test [12], in test [14] and in [18] was “inactive” in each case. Besides, the call in [13] and in test [15] was inactive.

For the compound `CCCCCCCCCCCCCCCBr`, the Potency result in test [1], in test [2], in [3], in [5], in test [6] and in test [7] was “inactive” throughout. The Potency entry in test [8], in test [9], in test [10], in [11], in test [17] and in test [12] was “inactive” throughout. Besides, the Potency result in [14] and in test [18] was “inactive” in each case. For the same compound, the call in test [13] and in test [15] was inactive.

On to `O=C(O)Cn1c(C(=O)Nc2nc(-c3ccccc3Cl)cs2)cc2ccccc21`, for which the Potency entry in test [1], in [2], in test [3], in test [5], in test [6] and in test [7] was “inactive” in each case. The Potency result in test [9], in [10], in [11], in test [17], in test [19] and in test [12] was “inactive” in each case. Also, the Potency entry in test [14] and in test [18] was “inactive” throughout. Besides, the compound was classed as inactive in test [13] and in test [15].

Regarding `CC(=O)[C@@]1(O)CC[C@H]2[C@@H]3C[C@H](C)C4=CC(=O)CC[C@]4(C)[C@H]3CC[C@@]21C`, the Potency entry in test [1], in test [2], in test [3], in [4], in test [7] and in test [10] was “inactive” in each case. Also, the Potency entry in [11], in test [17], in [12], in [14] and in test [18] was “inactive” in each case. Moreover, the Potency in [8] was 1.51 µM (active). Besides, the call in [13] and in test [15] was inactive.

With `NC[C@H]1O[C@H](O[C@H]2[C@H](O)[C@@H](O[C@H]3O[C@H](CO)[C@@H](O)[C@H](N)[C@H]3O)[C@H](N)C[C@@H]2N)[C@H](O)[C@@H](O)[C@@H]1O`, the cytotoxicity increase in [1] is 10.5% [at 6.97 µM]; in [16], 7.24% [at 6.97 µM]; in test [9] it was 21.1% [at 6.97 µM]. Also, the cytotoxicity in [2] was 1.08% [at 6.97 µM]. For the same compound, in test [4], the activity change, negative = cytotoxic is 2.6% [at 6.97 µM]. In addition, the activity change, negative = cytotoxicity in test [5] is 13.6% [at 6.97 µM]; in test [6], 2.67% [at 6.97 µM]; in [8], 17.3% [at 6.97 µM]; in [10] it was 2.35% [at 8.39 µM]; in test [13], 2.31% [at 8.39 µM]. The activity change was 6.94% [at 6.97 µM, active compounds read high] in test [7] and 1.6% [at 8.39 µM] in test [15]. Moreover, the viability change, negative = cytotoxic in test [11] was 1.3% [at 8.39 µM]; in test [14], -24.3% [at 8.39 µM]; in [18] it was -30.1% [at 8.39 µM]. For the same compound, the Potency result in test [19] was “inactive”. Moreover, the activity change, negative = inhibition in test [12] is -0.959% [at 8.39 µM].

As to `CCCCOC(O)CC` (stereo not drawn), the Potency result in test [1], in [2], in test [3], in [4], in test [5] and in test [6] was “inactive” each time. In addition, the Potency result in test [7], in test [8], in [9], in [10], in test [11] and in test [20] was “inactive” in each case. The Potency entry in test [17], in test [12], in test [14] and in [18] was “inactive” in each case. Also, the call in [13] and in test [15] was inactive.

Values taken from PubChem BioAssay (Tox21).
